# Hits are enriched below; roughly 8% of the tested compounds scored in any of these assays.
# MARV entry inh – blocks Marburg virus binding or cell entry; AID 720532; Marburg virus pseudotype entry/binding inhibition, cell-based; Potency, µM (top dose mostly 49.2 µM), for the others: at the highest dose activity change, negative = inhibition, actives largely listed as inhibitors; 18,000 tested, 6.5% active
# LASV entry inh – blocks Lassa virus binding or cell entry; Lassa virus pseudotyped entry inhibition, cell-based qHTS; AID 720533; 18,000 tested, 4.1% active; Potency, µM (series often up to 49.2 µM), for the others: at the top dose activity change, negative = inhibition, usual class: inhibitors
# * marks the source's active call; other numbers are inactive results; ? = inconclusive; . = no result given; ! = not active in a repeat; [ ] = dose if it differs, or a comment. Calls follow the shape of the full dose curve; tested in HEK293 cells. % is scaled to controls: 0 for no effect and ±100 for the full control effect; potency is read from the fitted curve at half-maximal effect.
SMILES,MARV entry inh,LASV entry inh
CC(C)Nc1ccc(Nc2ccccc2)cc1,28µM*,?
COc1cc(NS(C)(=O)=O)ccc1Cc1c2ccccc2nc2ccccc12,2µM*,?
COC(=O)[C@@H]1[C@H](CCc2ccccc2)NC(=O)N(Cc2ccccc2)[C@H]1C,-24%[8.59 µM],.
COc1ccc(C=CC2=CC3(C)CC2(C)C(c2ccc(OC)cc2)CC3=O)cc1 (stereo unspecified),-13%[8.59 µM],9%[8.59 µM]
CCOC(=O)C1=CN(CCCc2cn(Cc3ccccc3)nn2)C(=O)NC1c1ccccc1 (stereo unspecified),3%[8.59 µM],3%[8.59 µM]
CCCCC(F)(F)[C@@]1(O)CC[C@H]2[C@@H](CC(=O)[C@@H]2CCCCCCC(=O)O)O1,3%,-16%
OCc1c[nH]c2ccccc12,32µM*!,32µM*!
COc1ccccc1C1CN(Cc2cccc(C)n2)Cc2ccccc2O1 (stereo unspecified),5.6µM*,7.1µM*
Nc1ccc(CCN2CCN(c3cccc(C(F)(F)F)c3)CC2)cc1,-14%,?
CC=COC(=O)N[C@@H](c1ccccc1)[C@]1(C(C)=O)CCCC1=O,-6%[8.59 µM],.
CC[C@@H]1OC(=O)[C@H](C)[C@H](O[C@@H]2C[C@](C)(OC)[C@H](O)[C@H](C)O2)[C@H](C)[C@H](O[C@@H]2O[C@@H](C)C[C@@H](N(C)C)[C@@H]2O)[C@](C)(O)C[C@H](C)C(=O)[C@H](C)[C@H](O)[C@]1(C)O,1%[17.8 µM],22%[17.8 µM]
O[C@H]1CN(Cc2cccs2)[C@@H](c2ccccc2)C[C@H]1n1cc(-c2ccc(F)cc2)nn1,-28%,-14%
COC(=O)C1=C(C)N(Cc2ccccc2)C(=NCc2ccccc2)NC1c1ccccc1 (stereo unspecified),?,29%[8.59 µM]
CC(=O)C1=C(C)N(Cc2ccccc2)C(=O)NC1c1cccc(C(F)(F)F)c1 (stereo unspecified),-7%[8.59 µM],19%[8.59 µM]
COc1ccc2cc1Oc1ccc(cc1)C[C@H]1c3c(cc4c(c3Oc3cc5c(cc3OC)CCN(C)[C@@H]5C2)OCO4)CCN1C,1.8µM*,?
COP(=S)(OC)Oc1ccc([N+](=O)[O-])cc1,11µM*,?
Nc1ncn([C@@H]2O[C@H](CO)[C@@H](O)[C@H]2O)c(=O)n1,?,6.3µM*
C[C@]12[C@H](O)CC3C(CC[C@@H]4C[C@@H](O)CC[C@]34C)[C@@]1(O)CC[C@@H]2C1=CC(=O)OC1 (stereo partly specified),?,1.1µM*
O[C@H]1CN(CC2CCCCC2)[C@@H](c2ccccc2)C[C@H]1n1cc(C2CC2)nn1,?,-7%
COC(=O)[C@]1(CC=Cc2ccccc2)C=C[C@@H](C)[C@H](c2ccccc2Br)N1C(=O)C(F)(F)F,13%[8.59 µM],15%[8.59 µM]
CCOC(=O)OC[C@H]1O[C@H](C#Cc2ccc(C)cc2C)C=C[C@H]1OC(=O)OCC,4%[8.59 µM],-8%[8.59 µM]
Cn1ccc2c(-c3ccccc3Cl)cc3c(c21)C1CCC3C1 (stereo unspecified),-20%,17%
CC(C)[C@@H](CO[Si](C)(C)C(C)(C)C)N1CC=CS1(=O)=O,13%,-27%
COc1cc(/C=C\C(=O)N2CCC=CC2=O)cc(OC)c1OC,8.9µM*,?
CCn1c(-c2nonc2N)nc2c(C#CC(C)(C)O)ncc(OCC3CCCN3)c21 (stereo unspecified),1.3µM*,.
SMILES,MARV entry inh,LASV entry inh
C=CCOc1ccccc1OCC(O)CNC(C)C (stereo unspecified),11%[17.8 µM],-2%[17.8 µM]
CN(C)CCCOc1nn(Cc2ccccc2)c2ccccc12,?,-22%[17.8 µM]
CCCCCCC(C)(C)c1cc(OC)c2c(c1)OC(C)(C)[C@@H]1CC=C(C)C[C@@H]21,5%,-19%
CC[C@@]1([C@@H]2O[C@@H]([C@H]3O[C@@](O)(CO)[C@H](C)C[C@@H]3C)C[C@@H]2C)CC[C@H]([C@]2(C)CC[C@]3(C[C@H](O)[C@@H](C)[C@@H]([C@@H](C)[C@@H](OC)[C@H](C)C(=O)O)O3)O2)O1 (stereo in doubt),4µM*!,2.8µM*!
COC(=O)/C=C\c1cc(O)ccc1O,10µM*,25µM*
CCOC(=O)CN1C(=O)[C@]2(O[C@H](COc3ccccc3)CC3=C2CCC3)c2ccccc21,30%[8.59 µM],-15%[8.59 µM]
CC(=O)C1=C(C)N(Cc2ccccc2)C(=O)NC1CCc1ccccc1 (stereo unspecified),14%[8.59 µM],.
CCc1cc2c(nc1CC)CCN(CCC(C)=NOCC[C@@H]1C=C[C@H](OC(C)=O)[C@@H](COC(C)=O)O1)C2,?,10%[8.59 µM]
O=c1n(CCCN2CCN(c3cccc(Cl)c3)CC2)nc2ccccn12,10%,0%
CC(=O)NNC(=O)N1Cc2ccccc2Oc2ccc(Cl)cc21,5%,-11%
CC1=C(/C=C/C(C)=C/C=C/C(C)=C/C=C/C=C(C)/C=C/C=C(C)/C=C/C(=O)[C@]2(C)CC(O)CC2(C)C)C(C)(C)CC(O)C1 (stereo partly specified),8%,6%
COc1ccc(C[C@@H]2NC[C@H](O)[C@@H]2OC(C)=O)cc1,?,0.011µM*
O=C(NCCN1CCOCC1)c1cnn(-c2nccc(-c3ccccc3C(F)(F)F)n2)c1C1CC1,-11%,-8%
CCOC(=O)C1OC1C(=O)NC(CC(C)C)C(=O)NCCC(C)C (stereo unspecified),3.5µM*,-3%
CCCCCC(=O)N1C[C@@H](O)[C@H](n2cc(-c3ccc(F)cc3)nn2)C[C@H]1c1ccc(C)cc1,-9%,10%
CCOc1ccc(N=C(C)Nc2ccc(OCC)cc2)cc1,11µM*,-11%
CN(C(=O)Cc1ccc(Cl)c(Cl)c1)[C@H](CN1CCCC1)c1ccccc1,7.1µM*,20µM*
C=C[C@@]1(C)CC[C@H](O)[C@H]2C(=O)CCC[C@H]21,-28%[8.59 µM],11%[8.59 µM]
C[C@H]1[C@@H](c2ccccc2)Oc2c(Cl)cccc2S(=O)(=O)N1Cc1ccc(F)cc1,?,14%
CN1C/C(=C/c2ccc(B(O)O)cc2)C(=O)/C(=C/c2ccc(B(O)O)cc2)C1,6.3µM*,13µM*
CO[C@]1(C)C[C@H]2O[C@]1(C)n1c3ccccc3c3c4c(c5c6ccccc6n2c5c31)C(=O)N(C)C4,0%,-5%
COc1ccc(CNc2nc(-c3ccccc3CN(C)C)nc3ccccc23)c(OC)c1,7.9µM*,?
CC1(C)C(=O)C=C[C@@]2(C)C1=C(O)C(=O)[C@@]1(C)C2CC[C@@]2(C)C(c3ccoc3)C[C@H]3O[C@@]321 (stereo partly specified),5µM*,11µM*
CC(C)=CCCC(C)=CCON=C1C[C@@H](O)[C@@H](O)[C@@H]2[C@H]3C(=O)N(C[C@@H]4CCCO4)C(=O)[C@@H]3CC[C@H]12,22%[8.59 µM],-17%[8.59 µM]
COC(=O)C1=C(C(=O)OC)[C@@H]2N(CC=C(C)C)c3ccccc3[C@@]23CCC(=O)N(CCc2ccccn2)C3=N1,12%[8.59 µM],-28%[8.59 µM]
SMILES,MARV entry inh,LASV entry inh
COC(=O)[C@]1(C)C=C[C@@H](C)[C@H](c2ccccc2Br)N1C(=O)C(F)(F)F,-15%[8.59 µM],.
Cc1nnc2n1-c1sc(CCC(=O)N3CCOCC3)cc1C(c1ccccc1Cl)=NC2,11%,-16%
O=c1oc2c(O)c(O)cc3c(=O)oc4c(O)c(O)cc1c4c23,1µM*,-2%
O=C(NCC1Cc2cccc(-c3cnccn3)c2O1)c1ccc(F)c(Cl)c1 (stereo unspecified),11µM*,2%
N#CC(C#N)=NNc1ccc(OC(F)(F)F)cc1,3.2µM*,1.3µM*
COc1cc2ncn(-c3cc(OCc4ccccc4S(C)(=O)=O)c(C#N)s3)c2cc1OC,?,-9%
C=CCOC(=O)N[C@@H](Cc1ccccc1)C(C(=O)OC)=C(C)NCc1ccccc1,-11%[8.59 µM],-22%[8.59 µM]
CC(=O)OC[C@]12C[C@H](OC(=O)CC(C)C)C(C)=C[C@H]1O[C@H]1[C@H](O)[C@@H](OC(C)=O)[C@@]2(C)[C@]12CO2,8.9µM*,0.18µM*
O=C(Nc1ccc([N+](=O)[O-])cc1Cl)c1cc(Cl)ccc1O,5µM*!,1.1µM*
O=C(NN=C1C[C@@H](O)[C@H](O)[C@H]2[C@@H]3C(=O)N(C[C@@H]4CCCO4)C(=O)[C@@H]3CC[C@H]12)OCc1ccccc1,30%[8.59 µM],.
C=CCCC1(CCC)C(=O)C(=C(O)c2ccccc2)C(=O)C(CCC)=C1OC (stereo unspecified),-2%[8.59 µM],6%[8.59 µM]
COc1cc2ncnc(Nc3cccc(Br)c3)c2cc1OC,3%,-20%
CC(C)Nc1oc(-c2ccccc2)nc1C=Cc1ccccc1,-31%[8.59 µM],7%[8.59 µM]
